Bioassay records (PubChem BioAssay)
Most compounds without a hit are left out; they make up all but 2.1% or so of the library.
TDP-43 yeast inh = rescues yeast growth from TDP-43 toxicity | hit rate 1.8% among 410,000 | Potency, µM (top dose mostly 46.1 µM), for the others: top-dose growth rescue (activation), actives largely listed as activators | TDP-43 expressing yeast growth rescue, BacTiter-Glo, 24 h; also: % of control where 0% means no effect; nearly all actives have a fitted effect of over 50% in size
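Cell-based yeast growth screen: TDP-43 expression induced in galactose, inoculum OD600=0.02 after raffinose pregrowth to mid-log. Read-out BacTiter-Glo luminescence at 24 hr, 30 deg C; inhibition of toxicity seen as signal increase.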
Abeta rescue = A-beta toxicity reversal in yeast; yeast expressing A-beta42, growth rescue, OD600, 48 h; response scale: 0% DMSO, 100% iron-clioquinol control; Potency, µM (series often up to 46.1 µM), most hits filed as activators; hit rate 0.063% among 410,000; also: nearly all actives have a fitted effect of over 55% in size
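Yeast growth medium received pinned compounds, then yeast cells expressing toxic A-beta were added; plates incubated at 30 C for 48 hr. Growth read as absorbance at 600 nm, normalized to DMSO and equimolar FeCl3 plus clioquinol controls.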
FUS yeast rescue = FUS proteinopathy suppression in yeast; S. cerevisiae FUS-expressing, growth rescue, OD600, 24 h; Potency, µM (series often up to 76.6 µM), actives largely listed as activators; hit rate 0.24% among 390,000;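 also: plate controls were DMSO vehicle for no effect and reference control for full effect; nearly all actives have a fitted effect of over 55% in size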
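Yeast FUS proteinopathy model; galactose-induced FUS (2%), starting OD 0.005. Cpds in dilution series, 24hr, 30C, 99% humidity. Abs 600 nm growth. Pos ctrl CP55940 (top 92uM final); neg ctrl DMSO.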
aSyn rescue = inhibitors of alpha-synuclein toxicity in yeast; Yeast expressing alpha-synuclein, growth rescue, BacTiter-Glo, 24 h; Potency, µM (titrated, usually from 46.1 µM), inactives show at the top dose growth rescue (activation), usual class: activators; hit rate 0.14% among 370,000; also: % of control where 0% means no effect; nearly all actives have a fitted effect of over 65% in size
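Rescue of yeast growth: cells expressing toxic alpha-synuclein, induced in galactose at OD600 0.02, incubated with compound 24 h at 30 C. ATP luminescence quantified growth; inhibitors of toxicity appear as activators.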
An asterisk follows results filed as active; i = inactive; ? = inconclusive; nt = not tested or not shown; [ ] = another dose, or the depositor's remark. Calls follow the shape of the dose curve; as a rule, active = well fitted curve in the direction sought with a large enough effect; inconclusive = small, poorly fitted or top-dose-only effect, or another doubt; inactive = no such curve, though single readings can be large; an effect the other way counts as inactive or inconclusive. Potency is read from the fitted curve at half-maximal effect.

SMILES | TDP-43 yeast inh | Abeta rescue | FUS yeast rescue | aSyn rescue
CC(C)OCCCNc1sc(S(=O)(=O)c2ccccc2)nc1S(=O)(=O)c1ccc(Cl)cc1 | 12% | i | 32µM* | nt
N/C(=N\OC(=O)CC1CCCCC1)c1ccc(Br)cc1 | 7.9µM* | i | nt | -19%
COC(=O)c1ccc(NC(=O)CC2C(=O)N(c3ccccc3)C(=O)N2Cc2cccs2)cc1 (configuration not stated) | 11% | i | i | nt
CNC(=S)N1N=C(c2ccc(OC)cc2)CC1c1ccccc1Cl (configuration not stated) | 3.2µM* | i | i | -14%
C[C@@H]1CC[C@]2(C(=O)O[C@@H]3O[C@H](CO)[C@@H](O)[C@H](O)[C@H]3O)CC[C@]3(C)C(=CCC4[C@@]5(C)C[C@@H](O)[C@H](O)[C@@](C)(C(=O)O[C@@H]6[C@H](O)C[C@@]7(C)C(CC[C@]8(C)C7CC=C7[C@H]9[C@](C(=O)O[C@@H]%10O[C@H](CO)[C@@H](O)[C@H](O)[C@H]%10O)(CC[C@@H](C)[C@@]9(C)O)CC[C@]78C)[C@@]6(CO)C(=O)O)C5CC[C@]43C)[C@@H]2[C@]1(C)O (some centres not stated) | 12% | i | 13µM* | 2%
CNc1ccc(C=O)cc1Cl | nt | nt | nt | -3%
Cc1ccc(S(=O)(=O)N2CCN(c3nc(-n4cccn4)nc4ccccc34)CC2)cc1 | nt | nt | nt | 6%
O=C(c1ccc(COc2ccc(Cl)cc2Cl)o1)N1CCCC1 | 13µM* | i | nt | 4%
Cc1cccc(Nc2nnc(SCC3CCCCO3)s2)c1C (configuration not stated) | -23% | i | nt | 16%
COc1cc(NC(=O)CSc2nnc3c4ccccc4n(C)c3n2)cc(OC)c1OC | nt | nt | nt | 0%
CN(C(=O)[C@@H](C1CC1)[C@@H](O)c1ccc2ccccc2c1)c1ccccc1 | nt | nt | i | nt
COc1cccc(CNC(=O)CCn2nc(C)c3c(C)n(-c4ccccc4)nc3c2=O)c1 | -10% | i | i | nt
Cc1ccc(N=c2c([N+](=O)[O-])nn(-c3ccccc3)n2O)c(C)c1 | 23% | i | i | 5%
Cc1ccccc1C(=O)NC1CCCCN(Cc2cccc(Cl)c2)C1=O (configuration not stated) | nt | nt | i | nt
O=C(CCn1ccc2ccccc21)NC1CCCc2ccccc21 (configuration not stated) | 18µM* | i[9.22 µM] | i | 9%
CCN(CC)c1nc2c(S(=O)(=O)c3ccccc3)nnn2c2ccc(Cl)cc12 | 13µM* | i | ? | nt
Cc1ccc(Cn2ccnc2SCC(=O)NCc2ccccc2Cl)cc1 | 11µM* | i | i | nt
CCOc1cc(C(=O)NCCc2csc(-c3ccc(C)cc3)n2)cc(OCC)c1OCC | 21% | i | i | nt
CCCCNS(=O)(=O)/C=C/c1cc2c(cc1CNC(=O)OC(C)(C)C)OCO2 | nt | nt | i | nt
CSc1nnc(-c2cc3c(s2)-c2ccccc2CC3)o1 | 11% | i | i | -4%
CCN(CC)C(=O)C1CCCN(c2ncnc3c2cnn3-c2ccc(Cl)cc2)C1 (configuration not stated) | 20µM* | i | ? | 3%
COc1cc(C(O)c2nc(-c3cc(F)cc(F)c3)cs2)ccc1F (configuration not stated) | 35µM* | ? | i | ?
CC(SCc1ccccc1)C(=O)Nc1ccccc1-c1ccccc1 (configuration not stated) | -25% | i | 18µM* | -1%
CNc1nc(C)c([N+](=O)[O-])c(Nc2ccc(OC)cc2)n1 | 13µM* | i | i | 11%
O=S(=O)(Nc1cccc2ccccc12)c1ccc2ccccc2c1 | nt | nt | nt | 20µM*
SMILES | TDP-43 yeast inh | Abeta rescue | FUS yeast rescue | aSyn rescue
C[C@@]12C(=O)N(c3cccc(Cl)c3)C(=O)N1[C@H](c1ccc(Cl)cc1)[C@@H]1C(=O)N(C3CCCCC3)C(=O)[C@@H]12 | 26% | i | ? | 13%
COc1cccc(C(O)c2nc(-c3cc4ccccc4o3)cs2)c1 (configuration not stated) | 20µM* | i | i | ?
C=CCOc1ccc2nc(NC(=O)OC)[nH]c2c1 | 8% | i | i | 1%
Cc1ccc(NC(=O)COC(=O)c2cc(Cl)ccc2[N+](=O)[O-])cc1 | 18µM* | i | nt | 3%
COc1cc(/C=C\C(=O)OCn2nnc3ccccc3c2=O)cc(OC)c1OC | 20µM* | i | i | ?
Cc1ccc(S(=O)(=O)NC(=O)C2(C)CCN2C(=O)Cc2ccc(-c3ccccc3)cc2)cc1 (configuration not stated) | 30% | i | 28µM* | -17%
Cc1cc(-n2c(C)cc(C(=O)CN3C(=O)C(=O)N(C)C3=O)c2C)no1 | 19% | i | i | -7%
COc1ccc2ccn(S(=O)(=O)c3ccccc3)c2c1 | 20µM* | i | i | 0%
O=C(O)c1ccccc1-c1cc2ccccc2[nH]1 | -3% | i | i | 2%
CCCCCC[C@@H](CC)CN(C(=O)Oc1ccccc1)c1ccccc1 | nt | nt | i | nt
O=S1(=O)C=C(Sc2nc3ccccc3s2)c2ccccc21 | 2.2µM* | i | i | 13%
Cc1ccc2[nH]cc(C(c3ccccc3)c3ccc(Cl)s3)c2c1 (configuration not stated) | ? | i | i | nt
COc1ccc(C(=O)/C=C/Nc2ccc([N+](=O)[O-])cc2C)c(OC)c1 | -16% | i | i | -8%
COc1cccc(NC(=O)c2cc(-c3ccco3)nc3ccccc23)c1 | -14% | i | i | -8%
CCOc1ccc(NC(=O)CSc2nc3nc(C)c(Cc4ccccc4)c(C)n3n2)cc1 | 25µM* | i | i | nt
Cc1ccc(C2=NC3(CCCC3)N=C2SCC(=O)Nc2ccc3c(c2)OCCO3)cc1 | 2% | i | i | 2%
N/C(=N\OC(=O)c1cccc(F)c1)c1ccccn1 | 3.2µM* | i | i | -3%
O=C(CSc1nc2ccccc2nc1N1CCCCC1)NCc1ccc(Cl)cc1Cl | nt | nt | i | nt
CCN1CCN(C(=S)NC(=O)c2cccs2)CC1 | -11% | i | i | -2%
COc1ccc([C@H]2CC(=O)C=C(c3cccc(CO)c3)C2)cc1OC | 18% | i | i | 5%
O=C(NCCc1ccc(Cl)cc1)C1CCN(S(=O)(=O)c2ccc3[nH]ccc3c2)CC1 | 0% | i | ? | nt
C=CCn1c(SCC)nc2ccccc2c1=O | nt | nt | nt | 0%
CCN(CC)C(=O)CC[C@H]1CC[C@]2(CCCN(Cc3cccnc3)C2)O1 | nt | nt | i | nt
O=S1(=O)CC2c3ccccc3CN2CN1C1CCCC1 (configuration not stated) | nt | nt | i | nt
CC(=O)N1N=C(c2ccccc2)CC1c1cn(C)c2ccccc12 (configuration not stated) | 20µM* | i | nt | 20%
SMILES | TDP-43 yeast inh | Abeta rescue | FUS yeast rescue | aSyn rescue
Cc1ccc(-c2c(C)n3c4c(=O)n(C)c(=O)n(C)c4nc3n2CCCO)cc1 | ? | i | i | -1%
Cc1ccc(Nc2nc(N3CCOCC3)nc(N3CCOCC3)n2)cc1C | 13µM* | ? | i | 8%
Fc1ccc(C2=CSC3=NCCN23)cc1 | -3% | i | i | -4%
CCOc1ccc(NC(=O)Cn2c(=O)n(Cc3ccccc3)c(=O)c3sc4ccccc4c32)cc1 | 16% | i | i | nt
S=C1NC(c2cccs2)=CC(c2ccc(Br)cc2)N1 (configuration not stated) | 20µM* | i | nt | -6%
COc1ccccc1-n1ncc2c(=O)[nH]c(SCC(=O)Nc3ccc(Cl)cc3)nc21 | 21% | i | i | nt
